# Measured values published in PubChem BioAssay (Tox21).
# Unmarked numbers belong to inactive results. Records with an inconclusive call do not appear. Where a call stands in place of a potency, no number is given. Active and inactive are the calls of the source. Calls follow the shape of the dose curve; as a rule, active = well fitted curve in the direction sought with a large enough effect in the repeat runs; inconclusive = weak or mixed curves; inactive = no such curve, though single readings can be large; an effect the other way counts as inactive or inconclusive. Where a SMILES comes first, the peptide text is derived from it. [ ]: non-standard residue; d: D form. pGlu = O=C1CC[C@@H](C(=O)O)N1
# What was measured:
# [1] = Human pregnane X receptor (PXR) small molecule agonists, qHTS cell viability counter screen (AID 1346977); also: nearly all actives have a fitted effect of over 50% in size
# Outline: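 Measures live-cell protease fluorescence (CellTiter-Fluor) in PXR-Luc HepG2 cells treated 24hr with compounds at 37C. Cells had 5hr to attach before pin transfer of DMSO solutions.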
# [2] = Caspase-3/7 induction in CHO-K1 cells by small molecules, qHTS cell viability counter screen (AID 1346979); also: nearly all actives have a fitted effect of over 35% in size; also: potency is read from the fitted curve at half-maximal effect
# Outline: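 In the same wells as the caspase read, viability of compound-treated wild-type CHO-K1 cells was assessed using CellTiter-Fluor, added after 16hr at 37C and measured by fluorescence following 1hr further incubation.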
# [3] = Caspase-3/7 induction in CHO-K1 cells by small molecules, qHTS assay (AID 1346980); also: nearly all actives have a fitted effect of over 15% in size
# Outline: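 Wild-type cells were seeded at 1,500 per well and settled 5 hr at 37 C, 5% CO2, then exposed to DMSO-dissolved compounds for 17 hr. Caspase-Glo 3/7 reagent was added, and luminescence was read after 30min at room temperature.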
# [4] = Caspase-3/7 induction in HepG2 cells by small molecules, qHTS cell viability counter screen (AID 1346981); also: nearly all actives have a fitted effect of over 30% in size; also: potency is read from the fitted curve at half-maximal effect
# Outline: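 After a 5-hr attachment period at 37 C and 5% CO2, wild-type HepG2 cells received compounds in DMSO. Sixteen hours later CellTiter-Fluor was dispensed and the fluorescent signal quantified after a further hour.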
# [5] = biological target: Nuclear receptor subfamily 1 group I member 2 (Rattus norvegicus) (UniProt Q9R1A7); test: Rat pregnane X receptor (rPXR) activation by small molecules, qHTS assay (AID 1346983); settings: rPXR luciferase reporter cells, One-Glo luminescence, 24 h; max activation: active compounds read high; also: nearly all actives have a fitted effect of over 20% in size
# Nuclear receptor subfamily 1 group I member 2 (Rattus norvegicus), sequence (Q9R1A7 whole entry, looked up): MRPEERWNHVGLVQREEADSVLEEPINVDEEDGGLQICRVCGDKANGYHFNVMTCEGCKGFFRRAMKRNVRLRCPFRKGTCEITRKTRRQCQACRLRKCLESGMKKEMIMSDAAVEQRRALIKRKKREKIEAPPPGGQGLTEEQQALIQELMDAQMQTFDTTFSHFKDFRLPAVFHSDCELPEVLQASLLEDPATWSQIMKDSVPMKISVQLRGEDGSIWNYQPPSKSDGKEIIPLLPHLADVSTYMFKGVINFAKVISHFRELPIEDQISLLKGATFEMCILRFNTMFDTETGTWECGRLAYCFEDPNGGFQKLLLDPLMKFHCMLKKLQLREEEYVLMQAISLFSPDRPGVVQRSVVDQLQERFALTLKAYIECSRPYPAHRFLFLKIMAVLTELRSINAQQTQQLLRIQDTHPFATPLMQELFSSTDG
# Outline: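 Cell-based rPXR luciferase reporter assay, 2,000 cells per well, rested 5hr at 37 C before compound addition in DMSO, then 24 hr at 37 C. One-Glo reagent was added and luminescence read after 30 min at room temperature.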
# [6] = Caspase-3/7 induction in HepG2 cells by small molecules, qHTS assay (AID 1346978); also: nearly all actives have a fitted effect of over 15% in size
# Outline: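 Wild-type HepG2 cells (2,000/well) were settled 5 h at 37 C, 5% CO2, then exposed to compounds in DMSO for 17 h. Caspase-3/7 activity was read by luminescence 30 min after adding Caspase-Glo 3/7 reagent at room temperature.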
# [7] = biological target: Nuclear receptor subfamily 1 group I member 2 (Homo sapiens) (UniProt O75469); test: Human pregnane X receptor (PXR) small molecule agonists, qHTS assay (AID 1346982); also: nearly all actives have a fitted effect of over 35% in size; also: potency is read from the fitted curve at half-maximal effect
# Nuclear receptor subfamily 1 group I member 2 (Homo sapiens), sequence (O75469 whole entry, looked up): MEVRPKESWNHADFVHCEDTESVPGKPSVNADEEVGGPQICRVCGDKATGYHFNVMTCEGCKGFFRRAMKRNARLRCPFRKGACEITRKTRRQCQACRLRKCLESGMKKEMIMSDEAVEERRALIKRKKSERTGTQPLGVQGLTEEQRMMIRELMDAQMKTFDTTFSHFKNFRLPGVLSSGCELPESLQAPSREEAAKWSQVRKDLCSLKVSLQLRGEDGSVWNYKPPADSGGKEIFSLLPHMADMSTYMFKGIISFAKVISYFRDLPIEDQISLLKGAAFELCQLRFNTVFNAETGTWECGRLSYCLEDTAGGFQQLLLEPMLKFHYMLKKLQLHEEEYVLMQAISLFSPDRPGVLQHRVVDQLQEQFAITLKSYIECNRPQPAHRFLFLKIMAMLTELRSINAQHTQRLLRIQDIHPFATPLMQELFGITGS
# Outline: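 Tox21 qHTS; PXR-Luc HepG2; compounds pinned from DMSO; 24 hr, 37 C; ONE-Glo luciferase detection, 30 min room temperature.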
# [8] = biological target: Nuclear receptor subfamily 1 group I member 2 (Homo sapiens) (UniProt O75469); test: CYP3A4 induction through human pregnane X receptor (PXR) by small molecules, qHTS assay (AID 1346984); also: nearly all actives have a fitted effect of over 40% in size
# Outline: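 Cells (DPX-2; HepG2 with PXR element plus CYP3A4-promoter luciferase) settled 5hr, then were treated 24hr at 37C. A 3hr, 3uM-final Luciferin-IPA step preceded luminescence measurement with One-Glo.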
# [9] = biological target: Nuclear receptor subfamily 1 group I member 2 (Homo sapiens) (UniProt O75469); test: Human pregnane X receptor (PXR) activation by small molecules, qHTS assay (AID 1346985); also: nearly all actives have a fitted effect of over 40% in size
# Outline: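 DPX-2 cells (HepG2 co-transfected with a PXR response element and a CYP3A4-promoter luciferase construct) were seeded at 2,000 per well, rested 5 hr at 37C, then exposed to DMSO-dissolved compounds for 24 hr. Activation was read as luciferase luminescence.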
# [10] = biological target: Cytochrome P450 2D6 (Homo sapiens) (UniProt P10635); test: Cytochrome P450 Family 2 Subfamily D Member 6 (CYP2D6) small molecule antagonists: luciferase reporter qHTS assay (AID 1671196); also: nearly all actives have a fitted effect of over 50% in size; also: potency is read from the fitted curve at half-maximal effect
# Cytochrome P450 2D6 (Homo sapiens), sequence (P10635 whole entry, looked up): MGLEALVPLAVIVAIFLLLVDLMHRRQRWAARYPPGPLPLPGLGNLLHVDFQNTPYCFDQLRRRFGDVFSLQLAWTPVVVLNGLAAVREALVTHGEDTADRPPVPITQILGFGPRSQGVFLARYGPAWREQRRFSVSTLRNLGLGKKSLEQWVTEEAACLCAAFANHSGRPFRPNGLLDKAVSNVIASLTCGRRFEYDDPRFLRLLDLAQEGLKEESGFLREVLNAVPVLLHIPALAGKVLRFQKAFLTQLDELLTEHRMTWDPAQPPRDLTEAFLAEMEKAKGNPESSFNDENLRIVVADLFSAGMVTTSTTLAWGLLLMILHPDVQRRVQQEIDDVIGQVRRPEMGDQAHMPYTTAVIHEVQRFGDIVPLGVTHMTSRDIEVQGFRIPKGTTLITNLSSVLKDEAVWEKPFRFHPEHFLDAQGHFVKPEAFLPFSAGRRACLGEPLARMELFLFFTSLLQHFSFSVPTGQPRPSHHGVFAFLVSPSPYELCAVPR
# Outline: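 Room-temperature luminescent CYP2D6 activity assay: compound preincubated 10 min with enzyme–substrate mix, NADPH-initiated reaction 1 h, detection reagent 20 min before reading.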
Compound,Potency [1],Potency [2],outcome [3],Potency [4],max activation [5] [%],outcome [6],Potency [7],Potency [8],Potency [9],Potency [10]
NS(=O)(=O)Cc1noc2ccccc12,inactive,inactive,inactive,inactive,-2.52,,,,,
CCCCCC(C)N (configuration not stated),,inactive,inactive,inactive,-3.3,inactive,inactive,inactive,inactive,inactive
c1coc(CNc2ncnc3nc[nH]c23)c1,,inactive,inactive,inactive,,inactive,,,,
CNC(=O)Nc1ccc(Cl)c(Cl)c1,inactive,inactive,inactive,inactive,,,34.4 µM (active),,,inactive
CC(=O)O[C@@]12CO[C@@H]1C[C@H](O)[C@@]1(C)C(=O)[C@H](O)C3=C(C)[C@@H](OC(=O)[C@H](O)[C@@H](NC(=O)OC(C)(C)C)c4ccccc4)C[C@@](O)([C@@H](OC(=O)c4ccccc4)[C@H]21)C3(C)C,inactive,,inactive,,,,inactive,inactive,,38.9 µM (active)
CCCCCCCCCC[N+](C)(C)[O-],inactive,inactive,inactive,inactive,,,inactive,,,35.6 µM (active)
C=COCC1CCC(COC=C)CC1 (configuration not stated),inactive,inactive,inactive,inactive,,,inactive,,,inactive
OCCc1ccccn1,inactive,inactive,inactive,inactive,,,inactive,,,inactive
Cc1ccc(C(=O)c2ccccc2)cc1,,inactive,inactive,inactive,,inactive,inactive,,,
Cc1nc(C2CCCCC2)c(-c2ccc(S(N)(=O)=O)c(F)c2)o1,inactive,inactive,inactive,inactive,,,21.1 µM (active),,,13.8 µM (active)
CC[N+](C)(CC)CCOC(=O)C1c2ccccc2Oc2ccccc21,inactive,inactive,inactive,inactive,0.786,,inactive,inactive,,2.75 µM (active)
C[N+](C)(C)CCCCCCCCCC[N+](C)(C)C,inactive,inactive,inactive,inactive,-3.83,,inactive,inactive,inactive,inactive
NC(CCC(=O)O)C(=O)O (configuration not stated),inactive,inactive,inactive,,,,inactive,,,31 µM (active)
NCCCC[C@H](N[C@@H](CCc1ccccc1)C(=O)O)C(=O)N1CCC[C@H]1C(=O)O,inactive,,inactive,inactive,-3.44,,,,,inactive
CC(C)(C#N)Nc1nc(Cl)nc(NC2CC2)n1,,inactive,inactive,inactive,,inactive,27.3 µM (active),,,
CCCC[N+](C)(CCCC)CCCC,inactive,inactive,inactive,inactive,,,,,,2.77 µM (active)
CCCn1cc[n+](C)c1C,inactive,inactive,inactive,inactive,,,inactive,,,inactive
CCCCCCC1CCC(=O)O1 (configuration not stated),inactive,inactive,inactive,,,,inactive,,,inactive
CCCC(=O)O[C@]1(C(=O)CC)CC[C@H]2[C@@H]3CCC4=CC(=O)CC[C@]4(C)[C@H]3[C@@H](O)C[C@@]21C,,inactive,inactive,inactive,,inactive,3.76 µM (active),,,
CCN1CCOCC1,inactive,,inactive,inactive,,,inactive,,,6.21 µM (active)
O=C(O)CNC(=O)c1ccccc1,inactive,,inactive,,-5.13,,,inactive,inactive,inactive
CCOC(=O)C1=NOC(c2ccccc2)(c2ccccc2)C1,inactive,inactive,inactive,inactive,,,68.6 µM (active),,,inactive
CC[N+](CC)(CC)CCOc1cccc(OCC[N+](CC)(CC)CC)c1OCC[N+](CC)(CC)CC,inactive,inactive,inactive,inactive,-1.52,,inactive,inactive,inactive,inactive
CCCCCCCCCCCCSC,inactive,inactive,inactive,inactive,,,inactive,,,inactive

Compound,Potency [1],Potency [2],outcome [3],Potency [4],max activation [5] [%],outcome [6],Potency [7],Potency [8],Potency [9],Potency [10]
COc1cc(-c2ccc(=O)[nH]n2)ccc1OC(F)F,inactive,,inactive,inactive,,,4.73 µM (active),,,4.36 µM (active)
CCOC(=O)OC(C)OC1=C(C(=O)Nc2ccccn2)N(C)S(=O)(=O)c2ccccc21 (configuration not stated),,inactive,inactive,inactive,-2.57,inactive,inactive,inactive,inactive,inactive
Cc1onc(-c2c(Cl)cccc2Cl)c1C(=O)Cl,inactive,,inactive,,,,inactive,,,inactive
CCCCc1nc(Cl)c(CO)n1Cc1ccc(-c2ccccc2-c2nn[nH]n2)cc1,,inactive,inactive,inactive,-3.95,inactive,inactive,inactive,inactive,
O=S(=O)(O)c1cc(O)c(O)c(S(=O)(=O)O)c1,inactive,,inactive,inactive,,,inactive,,,inactive
CC1=NN(c2cccc(S(=O)(=O)O)c2)C(=O)C1,inactive,,inactive,,,,inactive,,,inactive
CN(C)C(=O)Oc1ccc[n+](C)c1,inactive,inactive,inactive,inactive,-1.23,,inactive,inactive,inactive,inactive
O=C(O)c1cn(C2CC2)c2cc(N3CCNCC3)c(F)cc2c1=O,inactive,inactive,inactive,inactive,-1.42,,,,,
CN1CCC(=C2c3ccccc3CCc3cccnc32)CC1,,inactive,inactive,inactive,,,inactive,,,
CC(C)CC(C)(N)C#N (configuration not stated),,inactive,inactive,inactive,,inactive,inactive,,,inactive
COc1cc2c(cc1OC)-c1cc3ccc(OC)c(OC)c3c[n+]1CC2,,,inactive,,,inactive,inactive,,,9.02 µM (active)
CCC(C)(CCCC(C)C)OC(C)=O (configuration not stated),,inactive,inactive,,,inactive,inactive,,,inactive
O=S(=O)(O)c1cccc2ccccc12,,inactive,inactive,inactive,,inactive,inactive,,,inactive
CC(C)(N)C#N,,inactive,inactive,inactive,,inactive,inactive,,,inactive
COc1c(N2CCNC(C)C2)c(F)cc2c(=O)c(C(=O)O)cn(C3CC3)c12 (configuration not stated),,inactive,inactive,inactive,,inactive,inactive,,,inactive
COCCOC[C@H](CC1(C(=O)NC2CCC(C(=O)O)CC2)CCCC1)C(=O)Oc1ccc2c(c1)CCC2 (some centres not stated),,,inactive,,,inactive,inactive,,,inactive
CCOC(=O)C(=O)CCCCCCl,,inactive,inactive,inactive,,inactive,inactive,,,38.9 µM (active)
CCCO[Si](OCCC)(OCCC)OCCC,,inactive,inactive,inactive,,inactive,inactive,,,inactive
[Ca+2],,inactive,inactive,inactive,,inactive,inactive,,,35.6 µM (active)
O=C1c2ccccc2C(=O)c2cc(O)ccc21,,inactive,inactive,,,inactive,17.2 µM (active),,,
CCCC(C)C(=O)OCC (configuration not stated),,inactive,inactive,inactive,,inactive,inactive,,,inactive
CC(C)COC(=O)c1ccc(N)cc1,,inactive,inactive,inactive,0.562,inactive,21.1 µM (active),inactive,inactive,inactive
CCCCS(=O)(=O)N[C@@H](Cc1ccc(OCCCCC2CCNCC2)cc1)C(=O)O,,inactive,inactive,inactive,,inactive,inactive,,,inactive
CNCC(O)c1ccc(O)c(O)c1 (configuration not stated),,inactive,inactive,inactive,,,inactive,,,

Compound,Potency [1],Potency [2],outcome [3],Potency [4],max activation [5] [%],outcome [6],Potency [7],Potency [8],Potency [9],Potency [10]
CC(=O)Oc1cccc(C)c1,,inactive,inactive,inactive,-3.04,inactive,inactive,inactive,inactive,inactive
CCN1C=CN(C)C1C (configuration not stated),,,inactive,inactive,,inactive,inactive,,,inactive
FB(F)F,,,inactive,,,inactive,inactive,,,inactive
CC(=O)c1ccccc1[N+](=O)[O-],,inactive,inactive,inactive,,inactive,30.1 µM (active),,,inactive
CCC(C)(CN(C)C)OC(=O)c1ccccc1 (configuration not stated),,,inactive,inactive,-1.69,inactive,,,,
C=CC(C)(CCC=C(C)C)OC(=O)CC (configuration not stated),,inactive,inactive,inactive,,,inactive,,,inactive
CC1OC1C1CCC2(C)OC2C1 (configuration not stated),,inactive,inactive,inactive,,inactive,inactive,,,inactive
CCCCOCCOC(=O)COc1cc(Cl)c(Cl)cc1Cl,,,inactive,inactive,,inactive,inactive,,,
NC(=O)N[C@@H](CCC(=O)O)C(=O)O,,,inactive,,-3.04,inactive,inactive,inactive,inactive,inactive
CCOC(=O)c1ccccc1,,inactive,inactive,,,,inactive,,,inactive
CC1=NN(c2cc(S(=O)(=O)O)ccc2Cl)C(=O)C1N=Nc1ccccc1 (configuration not stated),,54.5 µM (active),inactive,54.5 µM (active),,inactive,,,,inactive
Cc1coc2ccccc2c1=O,,inactive,inactive,inactive,,inactive,inactive,,,inactive
COc1ccnc(CS(=O)c2nc3cc(OC(F)F)ccc3[nH]2)c1OC (configuration not stated),,inactive,inactive,inactive,,inactive,24.5 µM (active),,,12.7 µM (active)
N[C@@H](CCC(=O)O)C(=O)O,,,inactive,inactive,,inactive,inactive,,,
Clc1cc(Cl)cc(Cl)c1,,inactive,inactive,inactive,,inactive,inactive,,,inactive
CCNC(=O)[C@@H]1CCCN1C(=O)[C@H](CCCN=C(N)N)NC(=O)[C@H](CC(C)C)NC(=O)CNC(=O)[C@H](Cc1ccc(O)cc1)NC(=O)[C@H](CO)NC(=O)[C@H](Cc1c[nH]c2ccccc12)NC(=O)[C@H](Cc1cnc[nH]1)NC(=O)[C@@H]1CCC(=O)N1 ([pGlu]HWSYGLRP-NHEt),,inactive,inactive,inactive,,,inactive,,,inactive
CO[C@@]1(NC(=O)C(C(=O)O)c2ccc(O)cc2)C(=O)N2C(C(=O)O)=C(CSc3nnnn3C)CO[C@@H]21 (some centres not stated),,inactive,inactive,,-4.79,inactive,inactive,inactive,inactive,inactive
CC(C)(C)C(=O)c1ccccc1,,,inactive,inactive,,inactive,inactive,,,inactive
NO,,,inactive,inactive,,inactive,,,,
CCC1C(=O)OCC1Cc1cncn1C (configuration not stated),,,inactive,inactive,-2.44,inactive,inactive,inactive,inactive,inactive
[K+],,,inactive,inactive,,,27.3 µM (active),,,inactive
Cc1cccc(C)c1NC(=O)CC12CCCN1CCC2,,,inactive,inactive,6.3,inactive,inactive,inactive,inactive,
CC1CCC(CO)CC1 (configuration not stated),,inactive,inactive,inactive,,inactive,inactive,,,inactive
